Measurements taken from PubChem BioAssay (NCATS).
Records with an inconclusive call do not appear. Active and inactive are the calls of the source. The call rests on the fitted dose curve; in most records, active means well fitted cell-killing curve with a large enough effect; inconclusive means small, poorly fitted or top-dose-only effect; inactive means flat fitted curve, though single readings scatter.

Legend:
[1] = Cell Viability - LYMP2-019 (AID 973); conditions: LYMP2-019 lymphoblastoid cell line viability; series mostly up to 92.2 µM; further: nearly all actives have a fitted effect of over 55% in size
Outline: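 AC50 values come from Hill-equation fits of luminescent intracellular ATP (CellTiter-Glo, 30 min, room temperature) following 24 h compound exposure at 37 C. Cells: LYMP2-019 lymphoblastoid line, 2500 per well, in complete culture medium.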

[2] = Cell Viability - LYMP2-021 (AID 974); conditions: LYMP2-021 lymphoblastoid cells viability; series mostly up to 92.2 µM; further: nearly all actives have a fitted effect of over 55% in size
Outline: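 AC50 values come from Hill-equation fits to CellTiter-Glo luminescence (ATP content), read after 24 hour compound exposure at 37 C of 2500 LYMP2-021 lymphoblastoid cells/well; tetraoctylammonium bromide as positive control.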

[3] = Cell Viability - LYMP2-023 (AID 975); conditions: LYMP2-023 lymphoblastoid cell viability; series mostly up to 92.2 µM;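 further: cellular ATP measured by luciferase luminescence as viability proxy; nearly all actives have a fitted effect of over 55% in size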
Outline: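 Intracellular ATP, read by CellTiter-Glo luminescence, reports viability after 24 hr compound exposure at 37 C. 2500 lymphoblastoid cells/well (LYMP2-023) seeded 5 hr beforehand; Hill fits give AC50; positive control tetraoctylammonium bromide.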

[4] = Cell Viability - LYMP2-025 (AID 976); conditions: LYMP2-025 lymphoblastoid cell viability; series mostly up to 92.2 µM
Outline: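 Cytotoxicity read as loss of intracellular ATP (luciferase luminescence) after 24 h compound treatment at 37 C. Uses LYMP2-025 lymphoblastoid cells in 1536-well format; Hill-equation modelling gives AC50; tetraoctylammonium bromide as positive control.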

[5] = Cell Viability - LYMP2-002 (AID 977); conditions: LYMP2-002 lymphoblastoid cell viability, qHTS; series mostly up to 92.2 µM
Outline: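 Human lymphoblastoid cells (2500/well) in complete medium were preincubated 5 hr at 37 C, then exposed to compounds for 24 hr at 37 C. Intracellular ATP was read by CellTiter-Glo luminescence; AC50 came from Hill-equation concentration-response fits.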

[6] = Cell Viability - LYMP2-006 (AID 978); conditions: LYMP2-006 lymphoblastoid cell viability, qHTS; series mostly up to 92.2 µM; further: nearly all actives have a fitted effect of over 60% in size
Outline: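 Cells are seeded at 2500 per well and rested 5 hr at 37 C. Compounds are added across a concentration series for 24 hr at 37 C, after which ATP is quantified by luciferase luminescence.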

[7] = Cell Viability - LYMP2-007 (AID 979); conditions: LYMP2-007 lymphoblastoid cell viability; series mostly up to 92.2 µM;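 further: cells exposed to compound for 24 h before reading; nearly all actives have a fitted effect of over 60% in size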
Outline: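 AC50 values come from Hill-equation fits of luminescent intracellular ATP (CellTiter-Glo, 30 min, room temperature) following 24 h compound exposure at 37 C. Cells: LYMP2-007 lymphoblastoid line, 2500 per well, in complete culture medium.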

[8] = Cell Viability - LYMP2-008 (AID 980); conditions: LYMP2-008 lymphoblastoid cell viability, qHTS; series mostly up to 92.2 µM; further: nearly all actives have a fitted effect of over 60% in size
Outline: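 Cytotoxicity determined from ATP-dependent luciferase luminescence (CellTiter-Glo) following 24 h compound exposure of human lymphoblastoid LYMP2-008 cells at 37 C. Concentration-response data fitted to the Hill equation to give AC50.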

[9] = Cell Viability - LYMP2-010 (AID 981); conditions: LYMP2-010 lymphoblastoid cell viability, qHTS; series mostly up to 92.2 µM; further: nearly all actives have a fitted effect of over 55% in size
Outline: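 CellTiter-Glo ATP luminescence measured cytotoxicity after 24 h compound exposure at 37 C. LYMP2-010 cells were seeded at 2500/well, with tetraoctylammonium bromide as control; concentration-response curves gave AC50 values by the Hill equation.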

[10] = Cell Viability - LYMP2-012 (AID 982); conditions: LYMP2-012 lymphoblastoid cell viability qHTS; series mostly up to 92.2 µM
[11] = Cell Viability - LYMP2-014 (AID 983); conditions: LYMP2-014 lymphoblastoid cells, viability qHTS; series mostly up to 92.2 µM; further: nearly all actives have a fitted effect of over 50% in size
Outline: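 Intracellular ATP loss, read by luciferase luminescence, measures acute cytotoxicity after 24 h compound exposure of lymphoblastoid LYMP2-014 cells (2500/well, 37 C). Concentration-response data fitted to the Hill equation for AC50.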

[12] = Cell Viability - LYMP2-016 (AID 984); conditions: LYMP2-016 lymphoblastoid cell viability, qHTS; series mostly up to 92.2 µM; further: nearly all actives have a fitted effect of over 55% in size
Outline: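 Cells were seeded at 2500 per well and rested 5 hr before a 24 hr compound exposure at 37 C. Viability was then gauged as cellular ATP by luciferase luminescence, with AC50 values fitted to the Hill equation.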

[13] = Cell Viability - LYMP2-018 (AID 985); conditions: LYMP2-018 lymphoblastoid cells, viability (qHTS); series mostly up to 92.2 µM; further: nearly all actives have a fitted effect of over 50% in size
Outline: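 Viability read as CellTiter-Glo luminescence (cellular ATP) after 24 hr compound exposure at 37 C of 2500 LYMP2-018 lymphoblastoid cells/well, pre-plated 5 hr. Hill-equation modelling gave AC50.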

[14] = Cell Viability - LYMP2-020 (AID 986); conditions: series mostly up to 92.2 µM; further: nearly all actives have a fitted effect of over 55% in size
Outline: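 Cytotoxicity in qHTS format: luminescent ATP readout from CellTiter-Glo after 24 h compound exposure at 37 C in complete medium. LYMP2-020 lymphoblastoid cells were seeded at 2500/well; concentration-response data fitted to the Hill equation for AC50.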

[15] = Cell Viability - LYMP2-022 (AID 987); conditions: LYMP2-022 lymphoblastoid cell viability; series mostly up to 92.2 µM; further: nearly all actives have a fitted effect of over 55% in size
Outline: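 Cytotoxicity read as decreased cellular ATP (CellTiter-Glo luminescence, 30 min room temperature) after 24 hours compound exposure of 2500 lymphoblastoid LYMP2-022 cells/well at 37 C. Concentration-response data fitted with standard Hill equation for AC50.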

[16] = Cell Viability - LYMP2-024 (AID 988); conditions: LYMP2-024 lymphoblastoid cell viability; series mostly up to 92.2 µM; further: nearly all actives have a fitted effect of over 60% in size
Outline: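 Cytotoxicity was taken as a decrease in ATP (CellTiter-Glo luminescence) after 24 hr compound exposure at 37 C of LYMP2-024 lymphoblastoid cells, 2500 cells/well. Concentration-response data were fitted to the Hill equation to give AC50.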

[17] = Cell Viability - LYMP2-026 (AID 989); conditions: LYMP2-026 lymphoblastoid cell viability, qHTS; series mostly up to 92.2 µM; further: nearly all actives have a fitted effect of over 50% in size
Outline: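 Cytotoxicity read as ATP-dependent luminescence (CellTiter-Glo, 30 min room temperature) after 24 h compound treatment at 37 C. LYMP2-026 lymphoblastoid line seeded at 2500 cells/well; AC50 derived by standard Hill equation.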

[18] = Cell Viability - LYMP1-002 - Assay at 24 hr (AID 993); conditions: LYMP1-002 lymphoblastoid cells viability; series mostly up to 92.2 µM
Outline: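 qHTS cytotoxicity at 24 h: CellTiter-Glo ATP luminescence in lymphoblastoid line LYMP1-002 incubated with compound at 37 °C. Concentration-response modeled with the Hill equation for AC50; tetraoctylammonium bromide served as positive control.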

[19] = Cell Viability - LYMP1-002 - Assay at 40 hr (AID 994); conditions: LYMP1-002 lymphoblastoid cell viability; series mostly up to 92.2 µM; further: nearly all actives have a fitted effect of over 60% in size
Outline: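 Cytotoxicity was read as loss of cellular ATP (CellTiter-Glo luminescence) after 40 hr compound exposure at 37 C of 2500 LYMP1-002 lymphoblastoid cells per well. Concentration-response data were fitted with the standard Hill equation to give AC50.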

Measured: outcome

CN(C)CCOC(c1ccccc1)c1ccccc1 (tested in a mixture with another compound)
inactive: all assays above
